# Pf growth 96h = P. falciparum growth inhibition at 96 hour, primary screen for plastid delayed-death inhibitors | P. falciparum luciferase reporter growth, 96 h | AID 504834 | Potency, µM (series often up to 28.7 µM), for inactives: top-dose activity change, negative = inhibition, usual class: inhibitors | 320,000 compounds, 6.9% hits; further: potency means the concentration at half of the fitted maximal effect; on the % scale 0 is the no-effect control and ±100 the full control effect
#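 P. falciparum expressing integrated firefly luciferase grown in erythrocytes (2% hematocrit, 0.05% parasitemia final) with compounds for 96 hours at 37 C, 5% CO2. Growth inhibition read as loss of luminescence after adding luciferase detection reagent.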
# CHX counter = affects cycloheximide protein synthesis inhibition readout, counter-screen; max response, %; cell reporter, cycloheximide protein synthesis inhibition counterscreen; 300,000 compounds, 12% hits; AID 2314; in the data active means max response mostly above about 13%, no sharp cut-off; inactive means mostly below about 14%; further: read at 38.3 µM for the half of the compounds with a filed dose; 0% is about no effect
# Shiga inhibitor = Shiga toxin inhibition; 290,000 compounds, 9.2% hits; Vero cells, Shiga toxin protein synthesis inhibition reporter; inhibition, % at 38.7 µM; AID 2315; in the data active means inhibition mostly above about 28%, no sharp cut-off; inactive means mostly below about 43%; further: 0% is about no effect
# HCMV inh = inhibitors of human cytomegalovirus; activity change, negative = inhibition, % at 57.5 µM; HFF cells, HCMV-luciferase reporter, 72 h; hits give low values; 410,000 compounds, 4.5% hits; in the data active means activity change below about -60%; inconclusive means no clear call, values can overlap the other calls; inactive means above about -39%; further: on the % scale 0 is the no-effect control and ±100 the full control effect
#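 Cell-based, HFFs, 1000 cells/well, 16 h 37C; cpds in DMSO + HCMV-luc, MOI 1 PFU/cell; 72 h 37C; OneGlo luminescence after 5 min RT; norm. to buffer vs Salinomycin 10uM.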
# Pf growth 48h = inhibits P. falciparum growth in the first generation, 48 h; 310,000 compounds, 5.9% hits; Potency, µM (highest dose often 28.7 µM), for inactives: top-dose activity change, negative = inhibition, hits mostly inhibitors; P. falciparum luciferase growth in erythrocytes, 48 h; AID 504832; further: potency means the concentration at half of the fitted maximal effect; on the % scale 0 is the no-effect control and ±100 the full control effect
#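 Compounds are pin-transferred into medium, infected erythrocytes (2% hematocrit, 0.1% parasitemia final) are added, and plates sit one parasite generation at 37 C in 5% CO2. Detection reagent is then added and luminescence measured.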
# Numbers without * were called inactive; ? = inconclusive; · = no result shown. In the library only some 20% were active in any assay of this set; here they are far more common. Unless noted, the call rests on the fitted dose curve; in most records, active means well fitted inhibition curve with a large enough effect; inconclusive means small, poorly fitted or top-dose-only effect, or another doubt; inactive means no such curve, though single readings can be large or run the other way.
SMILES,Pf growth 96h,CHX counter,Shiga inhibitor,HCMV inh,Pf growth 48h
Cc1ccc(-n2nc(C)c3c2OC(N)=C(C#N)C3c2ccccc2F)cc1 (stereo not drawn),?,9,28,27,?
COc1ccc(-c2nnc(Nc3ccc(S(=O)(=O)Nc4nccs4)cc3)c3ccccc23)cc1,-10%,-6,-4,-38,-8%
Oc1ccccc1OCC(O)c1ccccc1 (stereo not drawn),-4%,7,3,-12,-22%
Cc1nc(-c2ccccc2OC(F)(F)F)[nH]c(=O)c1Cl,7%,-3,-10,18,16%
CCc1ccc(S(=O)(=O)c2nnn3c2nc(NCCC(C)C)c2cc(Cl)ccc23)cc1,·,·,·,-4,·
O=C(N/N=C/c1cccnc1)c1cccc(Cl)c1,26%,28*,33*,14,28%
CCc1ccc(-n2nc3ccc(NC(=O)COc4ccc(OC)cc4)cc3n2)cc1,·,·,·,51,·
CCN(CC)C(=O)Cn1c(=O)n(CCCCCC(=O)NCc2ccc(C)cc2)c(=O)c2sccc21,·,·,·,-7,·
CCOC(=O)N/N=C/C=C/c1ccccc1[N+](=O)[O-],?,22*,73*,-25,0%
COCCNC(=O)COc1ccc(Br)cc1Cl,11%,33*,42,·,·
COc1ccc(C(CCN2CCCC2)c2c(OC)cc(OC)c3c(-c4ccccc4)cc(=O)oc23)cc1 (stereo not drawn),12µM*,-1,-15,-23,12µM*
Cc1nnc(SCC(=O)N2CCC(c3noc4ccc(F)cc34)CC2)s1,-5%,-1,-20,-70*,?
Nc1ccccc1SCc1c(Cl)cccc1Cl,0%,1,22,52,13%
Cc1nc(Sc2ccc(Br)cc2)c(C#N)c(C)c1[N+](=O)[O-],9.3µM*,-3,-14,-77*,?
COc1ccc(N2CCN(C(=O)Cc3coc4ccc(C)cc34)CC2)cc1,·,·,·,-114*,·
Cc1c(C(=O)N2CCC2)oc2c(F)cccc12,·,·,·,-19,·
COc1ccc2nc(-c3ccccc3)[nH]c2c1,12µM*,57*,73*,100,53%
O=C(CSc1nnc(NC2CCCCC2)s1)Nc1ccc(N2CCOCC2)cc1,1%,21*,41*,?,17%
O=[N+]([O-])c1cnccc1-n1nnc2ccccc21,·,·,·,-63*,·
C/C(Cn1nnc([N+](=O)[O-])n1)=N\NC(=O)c1ccc(O)cc1,?,23*,62*,14,?
O=C(Nc1ccc(N2CCCCC2)cc1)C(Cl)c1ccccc1 (stereo not drawn),-3%,46*,84,-7,-13%
COc1cc2ccccc2cc1C(=O)N1CCN(c2nc3c(F)cc(F)cc3s2)CC1,·,·,·,-14,·
CCN(CC(=O)Nc1ccc(NC(C)=O)cc1)C(=O)/C=C/c1ccc(S(=O)(=O)N2CCCCCC2)cc1,4.7µM*,-3,-11,-3,3.3µM*
COc1ccccc1Nc1nc(N2CCCC2)nc(N2CCOCC2)n1,·,·,·,4,·
COc1ccc(NC(=O)c2nc3nccc(C)n3n2)cn1,203%,33*,44*,60,·
SMILES,Pf growth 96h,CHX counter,Shiga inhibitor,HCMV inh,Pf growth 48h
O=C(O)c1cccc(NC(=O)c2ccc3c(c2)C(=O)N(c2cccc([N+](=O)[O-])c2)C3=O)c1,5.9µM*,-3,2,-3,38%
COCCn1c(-c2ccc(OC)cc2)cnc1SCC(=O)Nc1cc(C)on1,·,-1,-8,-86*,·
COc1cc(C(=O)OCC(=O)Nc2cccc(S(=O)(=O)N3CCCC3)c2)ccc1OCC(C)C,?,·,·,-5,?
Cc1ccc(C(=O)C(OC(=O)COc2ccccc2C)c2ccccc2)cc1 (stereo not drawn),-6%,1,18,1,31%
COc1ccc(-n2cc(C(=O)c3cc(Cl)ccc3O)cc(C#N)c2=O)cc1,7.4µM*,-7,-9,8,?
Cc1ccc(SCc2cc(=O)[nH]c(/N=C(\N)Nc3ccc(C)c(C)c3)n2)cc1,36%,-3,-13,-24,8%
CCOC(=O)Cc1nnc(NC(=O)c2cccc(OCC)c2)s1,?,8,49,18,16%
COc1ccc(C2=CC(c3ccc(OC)c(OC)c3)NC(=S)N2)cc1 (stereo not drawn),?,-1,-20,-8,?
CC1CC(=O)C2=C(C1)Nc1ccccc1SC2c1ccc(F)cc1 (stereo not drawn),4.1µM*,-5,-6,27,12µM*
Cc1ccc(S(=O)(=O)NCC(=O)N(CC2CCCO2)C(C(=O)NC2CCCCC2)C(C)C)cc1 (stereo not drawn),10%,-3,-5,-12,?
CC1CCN(c2oc(-c3ccco3)nc2S(=O)(=O)c2ccccc2)CC1,4.7µM*,1,12,-19,-17%
